This passage reports outcome, max response and Potency results from PubChem BioAssay (NCATS).

Common to all, as to experiment: Cytotoxic Profiling of Annotated Libraries Using Quantitative High-Throughput Screening (AID 1296008); note: nearly all actives have a fitted effect of over 60% in size
Common to all, as to conditions: Five cell lines viability, CellTiter-Glo ATP luminescence, 48-72 h; max response: active compounds read low

One test relates to CRL-7250. Put shortly:
(§1)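 Cytotoxicity was measured as CellTiter-Glo ATP luminescence, read after 10 min at room temperature. Compound treatment of the cells lasted 48 or 72 hr at 37 degrees Celsius in a qHTS format.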

In another test the test system is HEK293. The procedure, abridged:
as §1

The subject of another test is HaCat. The procedure, abridged: as §1
The next test concerns KB-3-1. Put shortly: as §1
In the next test the test system is NIH3T3. Put shortly:
as §1

Values joined by “and” are separate entries in the source; they are usually repeats but may differ in a detail not shown here. Equal entries are not always repeated. Results filed as inconclusive are left out. A number with no mark means an inactive call. Active and inactive are the calls of the source. Calls come from the whole dose curve; as a rule, active = well fitted inhibition curve with a large enough effect; inconclusive = small, poorly fitted or top-dose-only effect; inactive = flat fitted curve, though single readings scatter. Where a SMILES comes first, the peptide text is derived from it. [ ]: non-standard residue; d: D form. ξ: configuration not given here. ξPhe(βξ-Me) = CC(c1ccccc1)C(N)C(=O)O; GABA = NCCCC(=O)O
% is set by controls: 0 for no effect and ±100 for the full control effect; potency is the fitted concentration of half-maximal effect.

With `C=C1CC2C3(C)C(O)CC(=O)C(C)(C)C3C(OC(C)=O)C(OC(C)=O)C2(C)C2C(=O)OC(C)(C(=O)OC)C(=O)C12C` (stereo not given), the compound was called inactive in the test with CRL-7250, in the test with HEK293 and in the test on NIH3T3. For the same compound, the max response is 3.78% in the test on HaCat and 5.29% in the test with KB-3-1.
In the case of `CCC(C)(O)C(O)C(=O)OCc1ccc(O[C@@H]2O[C@H](CO)[C@@H](O)[C@H](O)[C@H]2O)c(OC)c1` (stereo not given in full), the results for the max response with CRL-7250 and in the test on KB-3-1 were 0.769% and 4.31%, respectively. Further, the compound was classed as inactive with HEK293, in the test with HaCat and in the test with NIH3T3.
For the compound `C[C@@H](Nc1cc(NS(=O)(=O)N2CCC2)nc(SCc2cccc(F)c2F)n1)[C@@H](O)CO`, the results for the max response in the test with CRL-7250, with HaCat and in the test with KB-3-1 were 3.18%, 1.29% and -2.77%, respectively. The result with HEK293 and with NIH3T3 was inactive.
With `CC(=O)OCC1=C[C@H](O)[C@@H]2C(C(=O)O)=CO[C@@H](O[C@@H]3O[C@H](CO)[C@@H](O)[C@H](O)[C@H]3O)[C@H]12`, the outcome with CRL-7250, in the test on HEK293, in the test with HaCat and in the test on NIH3T3 was inactive. Further, the max response in the test with KB-3-1 was -1.91%.
Take `COc1cc(C/C(=C/NC(C)=O)N(CC(=O)Cc2ccccc2)C(C)=O)cc2c1OCO2`: the results for the max response in the test on CRL-7250, with KB-3-1 and with NIH3T3 were -6.34%, 7.98% and 2.9%, respectively. Besides, the result in the test on HEK293 and in the test on HaCat was inactive.
Consider `O=C(O)c1cc(O)c2cccc(O)c2c1O[C@@H]1O[C@H](CO)[C@@H](O)[C@H](O)[C@H]1O`, for which the max response with CRL-7250 is -1.91%; in the test with HaCat it was 2.74%; in the test with KB-3-1 it was 4.95%. In addition, the outcome in the test on HEK293 and in the test with NIH3T3 was inactive.
`CC(C)CC(=O)OC[C@H]1O[C@@](COC(=O)CC(C)C)(O[C@H]2O[C@H](CO)[C@@H](O)[C@H](O)[C@H]2O)[C@@H](OC(=O)CC(C)C)[C@@H]1OC(=O)CC(C)C`: the max response with CRL-7250 was -0.942%; in the test on KB-3-1, 9.19%. The compound was classed as inactive in the test on HEK293, in the test with HaCat and in the test on NIH3T3.
On to `C=C1C(O[C@@H]2O[C@H](CO)[C@@H](O)[C@H](O)[C@@H]2O)CC2C(C)(C)C(O)CCC2(C)C1CC/C(C)=C\CO` (stereo not given in full), for which the max response with CRL-7250 is -10.8%; in the test with HaCat, -5.23%; in the test with NIH3T3 it was -3.89%. The result in the test with HEK293 and in the test with KB-3-1 was inactive.
For the compound `COc1cc(N2CCC(N(C)C)CC2)ccc1Nc1ncc(Cl)c(Nc2ccccc2P(C)(C)=O)n1`, the Potency with CRL-7250 is 2.91 µM (active) and 1.48 µM (active); with HEK293, 5.17 µM (active) and 1.86 µM (active); with HaCat it was 1.84 µM (active) and 2.34 µM (active); in the test on KB-3-1, 4.11 µM (active); in the test on NIH3T3, 2.06 µM (active).
For `CCCCS(=O)(=O)Nc1ncnc(OCCOc2ncc(Br)cn2)c1-c1ccc(Br)cc1`, the max response was -8.77% in the test with CRL-7250 and 1.6% in the test with NIH3T3. Also, the compound was called inactive in the test on HEK293, in the test with HaCat and in the test with KB-3-1.
Regarding `C[C@@H]1C[C@H](O[C@@H]2O[C@H](CO[C@@H]3OC[C@](O)(CO)[C@H]3O)[C@@H](O)[C@H](O)[C@H]2O)CC(C)(C)[C@H]1/C=C/[C@@H](C)O`, the max response in the test on CRL-7250 is -2.76%. In addition, the call in the test on HEK293, in the test on HaCat, with KB-3-1 and with NIH3T3 was inactive.
Regarding `CC1CCC23COC(=O)C2=CC(O)CC3C1(C)CCC1=CC(=O)OC1O` (stereo not given), the outcome with CRL-7250, in the test with HEK293, with KB-3-1 and in the test on NIH3T3 was inactive. In addition, the max response in the test with HaCat is -0.369%.
In the case of `CC(C)c1cc2c(c(O)c1O[C@@H]1O[C@H](CO)[C@@H](O)[C@H](O)[C@H]1O)CC1(O)CCC(O)C(C)(C)C1CC2` (stereo not given in full), the compound was called inactive in the test with CRL-7250, in the test on HEK293 and in the test on HaCat. In addition, the max response is 2.46% in the test on KB-3-1 and 0.487% with NIH3T3.
As for `CC(=O)c1c(C)cc(O[C@@H]2O[C@H](CO)[C@@H](O)[C@H](O)[C@H]2O)cc1O`, the compound was classed as inactive with CRL-7250 and in the test with HEK293. The max response in the test on HaCat is 3.2%; with KB-3-1 it was -6.9%; in the test on NIH3T3 it was 0.376%.
Consider `CC(C)CC1NC(=O)C(C(C)c2ccccc2)NC(=O)C(C(C)C)NC(=O)C(C)NC(=O)CCCNC(=O)C(Cc2c[nH]c3ccccc23)NC(=O)C(C)NC1=O` (stereo not drawn) (cyclo([GABA]AV[ξPhe(βξ-Me)]LAW); configuration not given here), for which the values for the max response with CRL-7250 and with NIH3T3 were -5.31% and 3.96%, respectively. Also, the call with HEK293, with HaCat and in the test with KB-3-1 was inactive.
Turning to `OC[C@H]1O[C@@H](n2cnc3c(NCc4ccc(O)cc4)ncnc32)[C@H](O)[C@@H]1O`, in the test with CRL-7250, the Potency was 6.51 µM (active). Also, the compound was called inactive in the test on HEK293 and in the test on NIH3T3. Besides, the max response is -13.2% in the test with HaCat and -13.6% in the test on KB-3-1.
Consider `CC1(CCC(=O)O)C(=O)C=CC23CC4CC(OC4(C)C2O)C13` (stereo not given), for which the max response with CRL-7250 was 3.62%; in the test on KB-3-1, 2.02%. In addition, the call in the test with HEK293, in the test on HaCat and in the test with NIH3T3 was inactive.
In the case of `CC(/C=C/[C@]1(O)[C@@]2(C)CO[C@@]1(C)C[C@@H](O)C2)=C\C(=O)O[C@@H]1O[C@H](CO)[C@@H](O)[C@H](O)[C@H]1O`, the result with CRL-7250, with HEK293, in the test with KB-3-1 and in the test on NIH3T3 was inactive. In addition, the max response in the test on HaCat was -14.2%.
